DUSP3 inh: DUSP3 (human) phosphatase inhibition. recombinant VHR phosphatase, pNPP absorbance. 290,000 compounds, 0.52% hits. inhibition, % at 13.3 µM. P51452. AID 1654; in the data active means inhibition above about 50%
PrPC surface inh: cell surface PrPC inhibition, primary TR-FRET screen | TR-FRET read-out | inhibition, % at 13.8 µM | 370,000 compounds, 0.43% hits | AID 720596; in the data active means inhibition above about 24%
TcdB inh: inhibitors of Clostridioides difficile toxin B glycohydrolase; P18177; TcdB glycohydrolase enzymatic assay, plate reader; inhibition, % at 9.99 µM; 350,000 compounds, 0.24% hits; AID 652162; in the data active means inhibition above about 10%
PrPC confirm: cell surface PrPC inhibition, TR-FRET confirmation; shares compounds with PrPC surface inh; cell surface PrPC level; inhibition, % at 13.8 µM; 1,500 compounds, 65% hits; in the data active means inhibition above about 25%
LD9 cytotox: LD9 cell cytotoxicity, PrPc inhibitor counter-screen | 1,500 compounds, 29% hits | shares compounds with PrPC surface inh | LD9 cells cytotoxicity, luminescence viability | inhibition, % at 13.8 µM; in the data active means inhibition above about 9.5%
Hits are given with their value; 0 = inactive; - = no result shown. This is a sample that favours compounds with a hit; in the whole collection about 0.82% have one here.

SMILES	DUSP3 inh	PrPC surface inh	TcdB inh	PrPC confirm	LD9 cytotox
CC(C)CCNC(=O)C(c1ccc(O)cc1)N(Cc1cccs1)C(=O)C1COc2ccccc2O1 (configuration not stated)	0	25	0	0	0
Cc1noc(C)c1NC(=O)N(C)C[C@@H]1Oc2ccc(NS(=O)(=O)c3ccc(Cl)cc3)cc2CC(=O)N([C@@H](C)CO)C[C@H]1C	-	-	0	-	-
CCOC(=O)C/C(C)=N/NC(=O)Nc1ccccc1	0	0	-	-	-
CC(=O)Nc1nc(COc2ccccc2)cs1	0	0	-	-	-
CN(C)Cc1c(O)ccc2[nH]cnc12	0	0	-	-	-
COc1ccc(C(CC(=O)O)NC(=O)c2sc3ccccc3c2Cl)cc1 (configuration not stated)	0	34.2	0	38.5	0
NC(=O)NC(CC(=O)NCCCc1ccccc1)c1ccccc1Cl (configuration not stated)	0	0	0	-	-
CC(=O)Nc1ccc(N2CCCC(C)C2)c([N+](=O)[O-])c1 (configuration not stated)	0	0	0	-	-
Cc1cccc(S(=O)(=O)N[C@H]2CC[C@H](CCn3cc(-c4ccccn4)nn3)O[C@H]2CO)c1	-	-	0	-	-
COc1cc(-c2cc(OC)c(O)c(OC)c2)cc(OC)c1O	-	0	0	-	-
COc1ccc(NC(=O)Nc2ccc3c(c2)CC(=O)N([C@@H](C)CO)C[C@@H](C)[C@H](CN(C)S(=O)(=O)c2ccccc2)O3)cc1	-	-	0	-	-
CC(=O)NC(c1cccc([N+](=O)[O-])c1)c1ccc2cccnc2c1O (configuration not stated)	0	40	0	37	38
S=C(c1cn(Cc2ccc(Br)cc2)c2ccccc12)N1CCOCC1	0	0	-	-	-
O=[N+]([O-])c1ccccc1/C=N\N1CCN(Cc2ccccc2Cl)CC1	0	0	0	-	-
COC(=O)CSc1nc(-c2ccccc2)nc2ccc(F)cc12	0	49	-	107	0
CCOC(=O)c1c(C)[nH]sc1=S	0	0	-	-	-
C[C@H]1C[C@@H](C)C(=O)[C@@H]([C@H](O)CC2CC(=O)NC(=O)C2)C1	0	89	0	98	32
CNC(=O)OCc1nc(SSC(C)(C)C)n(C)c1COC(=O)NC	-	49.6	0	0	92.0
CN1CCN(C(=S)Nc2ccc([N+](=O)[O-])cc2)CC1	0	0	-	-	-
C[C@@H]1CN([C@H](C)CO)C(=O)Cc2cc(NS(C)(=O)=O)ccc2O[C@@H]1CN(C)CC1CCCCC1	-	-	0	-	-
CO[C@H]1CN(C)C(=O)c2ccc(NS(C)(=O)=O)cc2OC[C@@H](C)N(C(=O)C2CCOCC2)C[C@H]1C	-	-	0	-	-
CC(=O)Nc1nc2ccccc2n1CCN(C)C	0	0	-	-	-
COC(=O)CSc1ccnc2cc(Cl)ccc12	0	68	0	92	0
Cc1[nH]nc(C(F)(F)F)c1N=NN1CCOCC1	-	31.1	0	40.3	64.7
CC(=O)c1cccc(NC(=O)c2c(F)c(F)c(F)c(F)c2F)c1	0	0	-	-	-
SMILES	DUSP3 inh	PrPC surface inh	TcdB inh	PrPC confirm	LD9 cytotox
COc1ccc(OC)c(N(C(=O)c2ccco2)C(C(=O)NC2CCCC2)c2ccc(N3CCOCC3)cc2)c1 (configuration not stated)	0	0	0	-	-
COc1ccccc1-c1cnc2c(c1)C(=O)N([C@H](C)CO)C[C@H](C)[C@H](CN(C)Cc1ccc(F)cc1)O2	-	-	0	-	-
O=C(NCCN1CCCCC1)Nc1ccc(F)cc1	0	0	0	-	-
CC(=O)c1cccc(NC(=O)C2=CN3CCS(=O)(=O)N=C3C=C2)c1	-	46.1	0	45.5	0
CCCCNC(=O)CCCCn1c(=S)[nH]c2c([nH]c3ccc(OC)cc32)c1=O	0	0	0	-	-
C=C1[C@@H]2CC[C@H]3[C@]4(C)[C@@H](O)CC[C@@](C)(C(=O)OC)[C@H]4C[C@H](O)[C@]3(C2)[C@H]1O	-	0	-	-	-
C#CC[N+](C)(C)CCCCCCCCCC	0	0	0	-	-
COC1=CC(=O)c2c(ccc3ncnc(N)c23)C1=O	-	60.9	0	84.4	98.4
COc1cccc(C2C(C(C)=O)=C(C)Nc3ncnn32)c1 (configuration not stated)	0	-	0	-	-
Cc1ccc(C(=O)C2=C(O)C(=O)N(Cc3ccccc3)C2c2cccnc2)o1 (configuration not stated)	0	-	0	-	-
CC(NC1CCCCC1)C(O)C12CC3CC(CC(C3)C1)C2 (configuration not stated)	0	35.5	-	28.4	0
COc1ccc(-c2cn3cc(C)ccc3n2)cc1Br	0	0	0	-	-
COc1ccccc1OCC(=O)OC/C(O)=C(\C#N)c1nc2ccccc2[nH]1	0	31	0	54	64
COc1cc(-c2nc3ccc(C)cn3c2NCc2ccccc2)ccc1-c1cccc(Cl)c1	-	0	0	-	-
CN1/C(=C\C(=S)NC(=O)c2cccc(Br)c2)C(C)(C)c2ccccc21	0	25.2	0	30.1	15.8
Cc1ccc(CN2CCCN(Cc3c(F)cccc3Cl)S2(=O)=O)cc1	0	0	0	-	-
CC(=O)Nc1ccc2c(c1)C(=O)N(C)[C@H]1CC[C@H](CC(=O)NCc3ccc(F)cc3)O[C@H]1CO2	-	-	0	-	-
CC(C)NC(=O)Nc1ccc2c(c1)C(=O)N([C@@H](C)CO)C[C@H](C)[C@@H](CN(C)S(=O)(=O)c1cn(C)cn1)OCCCC[C@@H](C)O2	-	-	0	-	-
C[C@@H]1CN([C@H](C)CO)C(=O)c2cccc(NS(=O)(=O)c3ccccc3)c2O[C@@H]1CN(C)CC1CCCCC1	-	-	0	-	-
C[C@H]1CN([C@@H](C)CO)S(=O)(=O)c2ccc(-c3ccc(F)cc3)cc2O[C@H]1CN(C)C	-	-	0	-	-
CC(=O)Nc1ccc2c(c1)C(=O)N(C)[C@@H]1CC[C@@H](CC(=O)NCc3ccc(F)cc3)O[C@@H]1CO2	-	-	0	-	-
COCC(=O)N1C[C@H](C)[C@@H](OC)CN(C)C(=O)c2cc(NC(=O)c3cc(C)on3)ccc2OC[C@@H]1C	-	-	0	-	-
Oc1cc2c(cc1O)C1c3ccc(O)c(O)c3OCC1(O)C2 (configuration not stated)	0	42	0	55	0
CO[C@H]1CN(C)C(=O)c2cc(NC(=O)c3cc(C)on3)ccc2OC[C@H](C)N(C(=O)C2CC2)C[C@H]1C	-	-	0	-	-
Cc1ccc2c(c1)c(C1=c3ccccc3=NC1=O)c(O)n2C	0	0	0	-	-
SMILES	DUSP3 inh	PrPC surface inh	TcdB inh	PrPC confirm	LD9 cytotox
CCCNC(=O)C[C@H]1CC[C@H]2[C@@H](COc3ccc(NC(=O)c4ccccc4)cc3C(=O)N2C)O1	-	-	0	-	-
Cc1ccc(C(=O)NCc2ccncc2)cc1S(=O)(=O)Nc1cccc(C)c1C	0	24.5	0	32.5	0
CCCCNC(=O)C1CCC(CNc2nc(=S)[nH]c3ccccc23)CC1 (configuration not stated)	0	0	0	-	-
COc1ccc(CN(C)C[C@H]2OCCCC[C@H](C)Oc3ccc(NC(=O)NC(C)C)cc3C(=O)N([C@H](C)CO)C[C@H]2C)cc1	-	-	0	-	-
COc1cccc(C#Cc2cnc3c(c2)C(=O)N([C@H](C)CO)C[C@H](C)[C@@H](CN(C)C(C)=O)O3)c1	-	-	0	-	-
CC1C(OC(=O)CCC(=O)NC(C)(C)CO)O[C@H]2OC3(C)CC[C@H]4[C@H](C)CCC1C24OO3 (some centres not stated)	0	32.7	0	33.0	19.3
O=c1oc2ccccc2c(O)c1[C@H]1c2ccc(O)cc2Oc2c1c(=O)oc1ccccc21	0	41.5	0	56.6	0
COc1cccc(CNS(=O)(=O)c2c(C(=O)N3CCCCCC3)c(C)n(C)c2C)c1	0	0	0	-	-

Screening results as filed in PubChem.
